Data taken from PubChem BioAssay (NCATS).
Several values for one entry are separate records, joined by “and”; a condition that tells them apart may be missing. Identical values can stand only once. Records with an inconclusive call do not appear. Activity calls are given as the source filed them. Calls follow the shape of the dose curve; as a rule, active = well fitted cell-killing curve with a large enough effect; inconclusive = small, poorly fitted or top-dose-only effect, or effect the other way; inactive = no such curve, though single readings can be large or run the other way.

experiment: Viability qHTS for spleen associated tyrosine kinase inhibitor (SYKi) naive MV4-11 cells (AID 1963823); settings: MV4-11 AML viability, CellTiter-Glo luminescence, 72 h; series mostly up to 45 µM; viability (% of control): at the top concentration; also: nearly all actives have a fitted effect of over 40% in size
Text: Department of Medicine, Hematology/Oncology
University Hospital Frankfurt, Germany.
Trials have shown promising clinical activity of the selective SYK inhibitor entospletinib in patients with high expressing HOXA9/MEIS1 acute leukemias. As the development of resistance mechanisms is a common problem in the use of targeted drugs, we performed a chemical library screen to identify drug sensitivities in SYK inhibitor resistant AML cells. […] Glucocorticoids are potent immunosuppressants which work in part by inhibiting the transcription of cytokine genes.
Described herein is a viability screen to look for activity in the SYK inhibitor naive cell line against four NCATS compound libraries (MIPE 5.0, NPC, NPACT, and Kinase) totaling 11372 compounds. Active hits were reacquired for confirmation and further secondary assay testing.
SEQUENCE No. (e.g., 1, 2, 3, etc.); […] (e.g., Cells, Incubation, Reagent, etc.); VALUE; DESCRIPTION.
1; Media; 2uL; white, solid-bottom Corning assay plate.
2; Compounds; 23nL; Echo acoustic dispenser.
3; Cell; 5uL; 500 cells per well.
4: Incubation; 72hr; 37 C, 5% CO2, 95% humidity.
5; Reagent; 3uL; CellTiter-Glo reagent (Promega).
6; Incubation; 10min; room temperature.
7; Detection; Luminescence; ViewLux plate reader (PerkinElmer).
NOTES (numbers refer to Sequence numbers above
1. Quantitative high-throughput screening (qHTS) of small molecule compounds was conducted on naive SYKi MV4-11 cell line.
2. Twenty-three nanoliter of small molecule compounds were added to each assay plates using the Echo acoustic dispenser (Beckman Coulter).
3. Cells were seeded into the assay plates at a final density of 500 cells in 5uL of media per well using the Multi-drop Combi dispenser.
4. Plates were covered with stainless steel gasketed lids and incubated for 72 hours at standard cell culture conditions.
5. Viability was assessed by adding 3uL of CellTiter-Glo detection reagent (Promega).
6. Plates were covered with gasket lids and incubated for 10 minutes at room temperature.
7. Luminescence was measured on a ViewLux plate reader (PerkinElmer).
Potency is read from the fitted curve at half-maximal effect.

Row | Structure (SMILES) | viability (% of control) | Potency
1 | O=C(CO)[C@@H](O)[C@H](O)[C@@H](O)CO | 105% (inactive) | 
2 | CC1OC2OC(=O)C3(C)CC4=C(CO)C5=C(CC(=O)C4(C)C(C1=O)C23)C(C)(C)OC(=O)C5 (stereo not given) | 88.8% [at 17.3 µM] (inactive) | 
3 | OCc1ccc(-c2nn(Cc3ccccc3)c3ccccc23)o1 |  | 5.25 µM (active)
4 | Oc1ccc(C(O)CNCCCCCCNCC(O)c2ccc(O)c(O)c2)cc1O (stereo not given) | 94.8% (inactive) | 
5 | Cc1cc(C)c(CNC(=O)c2cc(-c3ccc(CN4CCOCC4)cc3)cc3c2cnn3C2CCCC2)c(=O)[nH]1 | 73.8% (inactive) | 
6 | C[C@@H]1O[C@@H](O[C@H]2[C@H](OC(=O)[C@]34CCC(C)(C)C[C@H]3C3=CCC5[C@@]6(C)C[C@H](O)[C@H](O[C@@H]7O[C@H](CO[C@@H]8OC[C@H](O)[C@H](O)[C@H]8O)[C@@H](O)[C@H](O)[C@H]7O)C(C)(C)C6CC[C@@]5(C)[C@]3(C)C[C@H]4O)OC[C@@H](O)[C@@H]2O)[C@H](O)[C@H](O[C@@H]2OC[C@](O)(CO)[C@H]2O)[C@H]1O[C@@H]1OC[C@H](O)[C@H](O[C@@H]2OC[C@@H](O)[C@H](O)[C@H]2O)[C@H]1O (stereo not given in full) | 72% [at 9.25 µM] (inactive) | 
7 | CN(C)CCCNC(=O)c1ccc(-c2cc(O)c3ncccc3c2)cc1 |  | 5.8 µM (active)
8 | Cc1cn2c(n1)Cc1ccc(Cl)cc1C(c1ccc(N)cc1)=N2 |  | 14.6 µM (active)
9 | Cn1cc(C[C@@H](N)C(=O)O)c2ccccc21 | 69.9% [at 9.25 µM] (inactive) | 
10 | CN1C(=O)[C@@H](NC(=O)c2n[nH]c(Cc3ccccc3)n2)COc2ccccc21 | 76% (inactive) | 
11 | Nc1nnnn1-c1ccccc1 | 78.6% (inactive) | 
12 | CN(C)CC(=O)N1CCC(c2ccc(NC(=O)c3ncc(C#N)[nH]3)c(C3=CCCCC3)c2)CC1 |  | 73.1 nM (active) and 74.2 nM (active)
13 | C[C@@H]1C[C@@H](O)[C@@]23CO[C@]2(CO)C[C@@H](O)CC3[C@@]12CC(c1ccoc1)OC2=O (stereo not given in full) | 79.7% (inactive) | 
14 | NC(Cc1c[nH]c2ccccc12)C(=O)NC(CCC(=O)O)C(=O)O (stereo not given) |  | 2.91 µM (active)
15 | C[C@@H]1O[C@@H](O[C@H]2[C@H](O[C@H]3CC[C@@]4(C)C(CC[C@]5(C)C4CC=C4[C@@H]6CC(C)(C)CC[C@]6(C(=O)O[C@@H]6OC[C@H](O)[C@H](O)[C@H]6O[C@@H]6O[C@@H](C)[C@H](O[C@@H]7O[C@H](CO)[C@@H](O)[C@H](O)[C@H]7O)[C@H](O)[C@H]6O)[C@H](O)C[C@]45C)C3(C)C)O[C@H](CO)[C@@H](O[C@@H]3OC[C@@H](O)[C@H](O)[C@H]3O)[C@@H]2O)[C@H](O)[C@H](O)[C@H]1O (stereo not given in full) | 79.8% [at 9.25 µM] (inactive) | 
16 | CS(=O)(=O)c1ccc([C@@H](C[C@H]2CCC(=O)C2)C(=O)Nc2cnccn2)cc1Cl |  | 15.8 µM (active)
17 | O=C(Cc1ccc(Cl)cc1)Nc1cnccc1C(=O)O | 86.6% (inactive) | 
18 | CCC1=C[C@@H]2CN(C1)Cc1c([nH]c3ccccc13)[C@@](C(=O)OC)(c1cc3c(cc1OC)N(C)[C@H]1[C@@](O)(C(=O)OC)[C@H](OC(C)=O)[C@]4(CC)C=CCN5CC[C@]31[C@@H]54)C2 |  | 8.4 nM (active) and 91 nM (active)
19 | COc1cc(C(=O)OC[C@H]2O[C@H](O[C@@]3(CO)O[C@@H](CO)[C@H](O)[C@H]3O)[C@H](O)[C@@H](O)[C@@H]2O)ccc1O | 79.7% [at 17.3 µM] (inactive) | 
20 | Nc1nc2c(nc(Br)n2[C@@H]2O[C@@H]3COP(=O)(O)O[C@H]3[C@H]2O)c(=O)[nH]1 | 98.5% (inactive) | 

Row | Structure (SMILES) | viability (% of control) | Potency
21 | Cc1nc(Nc2cnn(C3CCNCC3)c2)nc2c1N(C)C(=O)c1cc3ccccc3cc1N2C |  | 3.66 µM (active)
22 | Cc1nc(-c2ccc(OCC(C)C)c(C#N)c2)sc1C(=O)O |  | inactive
23 | C/C=C/C=C/C=C/C(=O)N(C)C(C(=O)NC(C)C(=O)N1CCCC1C(N)=O)C(C)C (stereo not given) | 82.6% [at 17.3 µM] (inactive) | 
24 | C[N+]1(CC2COC(c3ccccc3)(C3CCCCC3)O2)CCCCC1 (stereo not given) |  | 13.3 µM (active)
25 | COc1cc(Nc2ccc([N+](=O)[O-])cc2C(=O)O)cc2ccccc12 | 78.6% (inactive) | 
26 | c1cc(-c2cc(C3CCNCC3)[nH]n2)ccn1 | 99% [at 17.3 µM] (inactive) | 
27 | O=c1[nH]nc(Sc2ncc([N+](=O)[O-])s2)n1-c1ccc2c(c1)OCCO2 |  | 2.35 µM (active)
28 | CC(C)[C@H]1CC[C@@]2(O)COC(=O)[C@H]2[C@@H]1/C=C(\CO)C(=O)O | 92.2% (inactive) | 
29 | CCOc1cc(C(=O)N2CCC(N3CCN(C)CC3)CC2)ccc1Nc1ncc2c(n1)N(C1CCCC1)c1ccccc1C(=O)N2C |  | 651 nM (active) and 1.05 µM (active)
30 | CC(C)C[C@@H](N)C(=O)N[C@H]1C(=O)N[C@@H](CC(N)=O)C(=O)N[C@H]2C(=O)N[C@H]3C(=O)N[C@H](C(=O)N[C@H](C(=O)O)c4cc(O)cc(O)c4-c4cc3ccc4O)[C@H](O)c3ccc(c(Cl)c3)Oc3cc2cc(c3O[C@@H]2O[C@H](CO)[C@@H](O)[C@H](O)[C@H]2O[C@H]2C[C@](C)(N)[C@H](O)[C@H](C)O2)Oc2ccc(cc2Cl)[C@H]1O | 89.5% [at 17.3 µM] (inactive) | 
31 | CC1(C)CC[C@]2(C(=O)O)CC[C@]3(C)C(=CCC4[C@@]5(C)C[C@H](O)[C@H](O[C@@H]6O[C@H](CO)[C@@H](O)[C@H](O)[C@H]6O)[C@@](C)(CO)C5[C@H](O)C[C@]43C)[C@@H]2C1 (stereo not given in full) | 89.4% [at 17.3 µM] (inactive) | 
32 | O=c1[nH]sc2cc(Cl)ccc12 | 5.46% (inactive) | 
33 | COc1cc(O)c2c(c1Cl)CC(C)OC2=O (stereo not given) | 85.8% (inactive) | 
34 | N[C@H](C(=O)O)c1ccc(O)cc1 | 99.9% [at 17.3 µM] (inactive) | 
35 | CCN(C)C(=O)Oc1cccc([C@H](C)N(C)C)c1 | 91.7% (inactive) | 
36 | O=C(O)CCNc1cc(N2CCc3ccccc3CC2)nc(-c2ccccn2)n1 |  | inactive
37 | O=C(OC1C=C(CO)C2C(OC3OC(CO)C(O)C(O)C3O)OC=CC12)c1ccc(O)cc1 (stereo not given) | 88.6% [at 17.3 µM] (inactive) | 
38 | Cc1cc([C@@H](C)Nc2ccccc2C(=O)O)c2nc(N3CCOCC3)cc(=O)n2c1 |  | 5.01 µM (active) and 5.25 µM (active)
39 | COC(=O)c1ccnc(-c2cc(C(=O)Nc3ccc(C4(N)CC4)cc3)ccn2)c1 | 6.63% (inactive) | 
40 | Cc1nc2cnc3ccc(C#Cc4cccnc4)cc3c2n1-c1ccc(C(C)(C)C#N)cc1 |  | 8.2 µM (active) and 235 nM (active)
